# Activity calls are given as the source filed them. Unless noted, the rule behind the calls is not given here.
# Assays:
# [1] = compounds binding Alexa647 anti-His antibody – biochemical, small-molecule microarray, 635 nm fluorescence, artefact control for SMM control protein annotation, primary screen (AID 1128); details: higher = more signal;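 note: score merges feature fluorescence with signal-to-noise for each printed compound spot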
# [2] = test system: Human papillomavirus type 1a E7 protein (residues 1-88); assay: HPV1a E7 small-molecule binders, primary screen, biochemical, small-molecule microarray, residues 1-88, 635 nm (AID 1129); details: small-molecule microarray binding, fluorescence 635 nm; higher = more signal
# [3] = target: Focal adhesion kinase 1 (Homo sapiens) (UniProt Q05397); assay: PTK2 protein binding on printed compound slides – biochemical, small-molecule microarray, 635/667 nm fluorescence, BSA, DTT, primary screen (AID 1130); details: 635 nm fluorescence, higher = more signal;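 note: composite of spot emission at 667 nm and signal to noise over triplicate slides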
# [4] = test system: Fibrinogen (Alexa647-labelled); assay: Alexa647-fibrinogen binding to printed small molecules – biochemical, small-molecule microarray, 635/667 nm fluorescence, artefact control for SMM control-protein annotation, profiling panel (AID 1131); details: fibrinogen-A647 binding fluorescence, higher = more signal;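 note: z-score merges 667 nm fluorescence with per-spot signal-to-noise over triplicate slides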
# [5] = target: Follistatin (Homo sapiens) (UniProt P19883); assay: FST protein binding to printed compounds – biochemical, small-molecule microarray, 635/667 nm fluorescence, primary screen (AID 1132); details: 635 nm fluorescence, higher = more signal
# [6] = target: Fibroblast growth factor 2 (Homo sapiens) (UniProt P09038); assay: basic fibroblast growth factor binding to printed compounds – biochemical, small-molecule microarray, 635/667 nm fluorescence, primary screen (AID 1133); details: FGF2, fluorescence 635/667, higher = more signal
# [7] = JC-1 mitochondrial potential readout, lung cancer cells – cell-based, A549, JC-1 fluorescence, basal, 24 h, 100 nL, profiling panel (AID 1138); details: higher = more signal;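 note: A549 lung adenocarcinoma cells under basal conditions with no added stimulus; test concentration not given here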
# Lefty1 = Lefty1 protein binding to printed compounds – biochemical, small-molecule microarray, 635/667 nm fluorescence, primary screen (AID 1139); details: fluorescence 635/667, higher = more signal
# [8] = test system: wheat germ agglutinin (Triticum aestivum), Alexa647-labelled; assay: Alexa647-WGA lectin binding to printed small molecules – biochemical, small-molecule microarray, 635/667 nm fluorescence, artefact control for SMM control-protein annotation, profiling panel (AID 1140); details: WGA-A647 binding, 635 nm fluorescence, higher = more signal;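 note: score merges 667 nm feature emission with signal to noise over triplicate slides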
# [9] = target: Luciferin 4-monooxygenase (Photinus pyralis) (UniProt P08659); assay: inhibition of purified Photinus pyralis luciferase – biochemical, luminescence, purified enzyme, 2006 set, primary screen (AID 1141); details: purified firefly luciferase, SteadyGlo luminescence, 30 min; higher = more signal, called active from +8 up or from −8 down;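 note: cell-free assay with purified firefly luciferase at 100 ng per well in PBS; test concentration not given here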
# [10] = test system: Wnt5a (protein binding on small-molecule microarray); assay: small molecules binding Wnt5a protein – biophysical, small-molecule microarray, 635/667 nm fluorescence, primary screen (AID 1142); details: 635 nm fluorescence, higher = more signal;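 note: fluorescence read at 667 nm with signal to noise per printed feature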
# [11] = ATP-based viability of Huh7 replicon cells – cell-based, CellTiter-Glo luminescence, basal, 48 h, cytotoxicity control for HCV replication inhibitor project, primary screen (AID 1143); details: higher = more signal, called active from +8 up or from −8 down;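 note: Huh7 hepatoma cells carrying a hepatitis C replication reporter with no stimulus; test concentration not given here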
# [12] = Pseudomonas biofilm growth suppression – PAO1 strain, BacTiter-Glo luminescence, LB-PBS, primary screen (AID 1144); details: P. aeruginosa PAO1 biofilm, 12 h, higher = more signal
# [13] = basal CRE-LacZ reporter activity in PC12 – cell-based, unstimulated, primary screen (AID 1145); details: no forskolin, luminescence, 4.5 h, higher = more signal, called active from +8 up or from −8 down
# [14] = forskolin-driven CRE-LacZ activity in PC12 – cell-based, CRE-LacZ reporter, forskolin-stimulated, primary screen (AID 1146); details: luminescence, 4.5 h, higher = more signal, called active from +8 up or from −8 down;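 note: PC12 cells with 6xCRE LacZ reporter stimulated by forskolin 10 µM; beta-galactosidase reporter signal reflecting CREB driven transcription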
# [15] = target: Streptavidin (Streptomyces avidinii) (UniProt P22629); assay: compounds binding control protein streptavidin – biophysical, small-molecule microarray, 635/667 nm fluorescence, artefact control for SMM compound annotation, primary screen (AID 1147); details: higher = more signal;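 note: signal reflects streptavidin binding to arrayed compounds as a control protein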
# [16] = probe aInhba binding on compound microarray – biochemical, small-molecule microarray, 635/667 nm fluorescence, primary screen (AID 1148); details: higher = more signal;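 note: score merges 667nm spot fluorescence with signal-to-noise for antibody binding to printed compounds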
# Torsin-1A (Homo sapiens) [17] = target: Torsin-1A (Homo sapiens) (UniProt O14656); assay: TOR1A wild-type binding on microarray – cell lysate, small-molecule microarray, lysate, 635/667 nm, primary screen (AID 1149); details: COS7 hTOR1A-WT lysate, 635 nm fluorescence, higher = more signal
# Torsin-1A (Homo sapiens) [18] = target: Torsin-1A (Homo sapiens) (UniProt O14656); assay: torsin A mutant lysate binding on microarrays – cell lysate, small-molecule microarray, COS7 lysate, 635/667 nm fluorescence, primary screen (AID 1150); details: COS7 hTOR1A mutant lysate, 635 nm fluorescence, higher = more signal;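 note: score pools 667 nm emission and signal to noise measuring lysate protein binding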
# [19] = test system: Sonic hedgehog protein (Shh); assay: Sonic hedgehog microarray binding compounds – biochemical, small-molecule microarray, 635/667 nm fluorescence, primary screen (AID 1151); details: 635 nm fluorescence, higher = more signal;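 note: Shh protein binding to compounds spotted on small-molecule microarray slides; score combines spot fluorescence intensity with signal-to-noise across triplicate slides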
# Streptavidin (Streptomyces avidinii), sequence (P22629 whole entry, looked up): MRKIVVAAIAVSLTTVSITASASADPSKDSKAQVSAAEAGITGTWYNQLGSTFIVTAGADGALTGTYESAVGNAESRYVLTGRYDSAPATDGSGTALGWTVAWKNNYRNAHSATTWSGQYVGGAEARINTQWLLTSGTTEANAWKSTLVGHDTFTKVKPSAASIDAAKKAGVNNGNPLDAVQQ
# Fibroblast growth factor 2 (Homo sapiens), sequence (P09038 whole entry, looked up): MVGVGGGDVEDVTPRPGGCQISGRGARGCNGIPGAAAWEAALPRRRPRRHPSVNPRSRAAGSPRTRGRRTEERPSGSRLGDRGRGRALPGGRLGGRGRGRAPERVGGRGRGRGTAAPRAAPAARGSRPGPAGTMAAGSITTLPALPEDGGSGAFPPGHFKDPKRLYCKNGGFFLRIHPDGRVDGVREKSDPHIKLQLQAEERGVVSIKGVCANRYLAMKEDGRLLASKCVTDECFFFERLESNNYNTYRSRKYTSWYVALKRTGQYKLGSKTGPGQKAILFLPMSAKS
# Focal adhesion kinase 1 (Homo sapiens), sequence (Q05397 whole entry, looked up): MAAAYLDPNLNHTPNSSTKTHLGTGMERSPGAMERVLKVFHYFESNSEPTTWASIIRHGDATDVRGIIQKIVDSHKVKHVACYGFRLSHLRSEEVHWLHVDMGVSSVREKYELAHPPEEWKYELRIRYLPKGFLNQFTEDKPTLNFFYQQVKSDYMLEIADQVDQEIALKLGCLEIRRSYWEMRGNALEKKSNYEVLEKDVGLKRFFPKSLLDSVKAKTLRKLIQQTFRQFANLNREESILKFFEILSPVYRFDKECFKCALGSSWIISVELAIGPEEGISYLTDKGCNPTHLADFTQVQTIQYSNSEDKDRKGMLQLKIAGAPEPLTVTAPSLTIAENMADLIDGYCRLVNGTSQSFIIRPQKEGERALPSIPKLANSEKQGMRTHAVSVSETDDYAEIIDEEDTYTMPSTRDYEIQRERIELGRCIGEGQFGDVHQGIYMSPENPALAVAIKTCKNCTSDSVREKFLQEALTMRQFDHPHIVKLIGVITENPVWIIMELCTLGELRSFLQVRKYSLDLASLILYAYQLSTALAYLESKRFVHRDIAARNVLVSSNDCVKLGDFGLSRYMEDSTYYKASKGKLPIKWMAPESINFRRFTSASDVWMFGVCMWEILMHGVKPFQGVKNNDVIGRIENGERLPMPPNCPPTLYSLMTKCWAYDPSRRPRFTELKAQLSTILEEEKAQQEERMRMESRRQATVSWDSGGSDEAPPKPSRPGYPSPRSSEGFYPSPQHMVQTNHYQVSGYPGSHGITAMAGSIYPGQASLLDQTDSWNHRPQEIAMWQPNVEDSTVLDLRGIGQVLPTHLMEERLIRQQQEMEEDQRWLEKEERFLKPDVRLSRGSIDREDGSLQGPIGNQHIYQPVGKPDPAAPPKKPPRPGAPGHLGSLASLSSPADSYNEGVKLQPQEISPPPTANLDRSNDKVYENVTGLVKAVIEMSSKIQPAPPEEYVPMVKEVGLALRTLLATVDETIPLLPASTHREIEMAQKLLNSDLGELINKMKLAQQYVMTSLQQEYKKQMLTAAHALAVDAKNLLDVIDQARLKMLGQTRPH
# Luciferin 4-monooxygenase (Photinus pyralis), sequence (P08659 whole entry, looked up): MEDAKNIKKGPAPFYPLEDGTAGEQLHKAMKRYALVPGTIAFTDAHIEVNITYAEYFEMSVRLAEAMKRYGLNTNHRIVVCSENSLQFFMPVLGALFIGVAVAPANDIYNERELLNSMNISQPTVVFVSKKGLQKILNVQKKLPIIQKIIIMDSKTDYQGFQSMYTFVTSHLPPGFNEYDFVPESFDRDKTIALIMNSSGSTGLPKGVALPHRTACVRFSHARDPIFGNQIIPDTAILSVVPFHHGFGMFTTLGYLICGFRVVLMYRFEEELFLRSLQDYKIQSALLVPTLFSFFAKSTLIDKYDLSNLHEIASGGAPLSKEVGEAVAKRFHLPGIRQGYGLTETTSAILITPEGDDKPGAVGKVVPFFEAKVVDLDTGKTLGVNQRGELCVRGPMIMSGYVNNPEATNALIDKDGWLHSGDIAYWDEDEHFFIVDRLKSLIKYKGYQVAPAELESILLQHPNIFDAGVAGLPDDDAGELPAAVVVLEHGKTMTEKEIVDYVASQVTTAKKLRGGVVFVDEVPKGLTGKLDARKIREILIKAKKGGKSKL
# Torsin-1A (Homo sapiens), sequence (O14656 whole entry, looked up): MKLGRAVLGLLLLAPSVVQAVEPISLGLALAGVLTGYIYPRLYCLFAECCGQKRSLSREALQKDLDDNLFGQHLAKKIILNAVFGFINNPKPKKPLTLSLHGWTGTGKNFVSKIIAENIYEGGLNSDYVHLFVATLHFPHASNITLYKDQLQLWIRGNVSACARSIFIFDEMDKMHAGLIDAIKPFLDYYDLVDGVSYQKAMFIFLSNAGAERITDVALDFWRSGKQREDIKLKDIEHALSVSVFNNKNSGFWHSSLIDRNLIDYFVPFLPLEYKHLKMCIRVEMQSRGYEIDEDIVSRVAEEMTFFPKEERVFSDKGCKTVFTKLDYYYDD
# Follistatin (Homo sapiens), sequence (P19883 whole entry, looked up): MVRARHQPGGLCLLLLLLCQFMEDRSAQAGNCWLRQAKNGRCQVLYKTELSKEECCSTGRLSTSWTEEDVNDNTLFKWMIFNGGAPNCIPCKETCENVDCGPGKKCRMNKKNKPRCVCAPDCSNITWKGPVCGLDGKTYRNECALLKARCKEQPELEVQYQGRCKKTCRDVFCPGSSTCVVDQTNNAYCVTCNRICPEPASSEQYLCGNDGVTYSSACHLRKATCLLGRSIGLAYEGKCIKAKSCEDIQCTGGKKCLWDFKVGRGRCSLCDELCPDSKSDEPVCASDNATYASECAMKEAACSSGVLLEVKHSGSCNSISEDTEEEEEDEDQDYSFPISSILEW
SMILES,composite z-score [1],composite z-score [2],composite z-score [3],composite z-score [4],composite z-score [5],composite z-score [6],z-score [7],composite z-score (Lefty1),composite z-score [8],z-score [9],composite z-score [10],z-score [11],z-score [12],z-score [13],z-score [14],composite z-score [15],composite z-score [16],composite z-score (Torsin-1A (Homo sapiens) [17]),composite z-score (Torsin-1A (Homo sapiens) [18]),composite z-score [19]
CN1C(=O)C2C=CC(C(O)c3ccccn3)N(Nc3ccccc3)C2C1=O (stereo not given),0.621,0.302,-0.187,1.03,0.563,0.213,-0.633,0.125,0.489,-1.12 (inactive),-0.0522,0.901 (inactive),-0.652 (inactive),0.0467 (inactive),0.4 (inactive),0.324,-0.0069,0.884,-0.179,0.207
CCCCCN1CC=CC23O[C@@H]4/C=C\CCC(C)OC(=O)C4[C@H]2C(=O)N(CCCCCO)[C@@H]3C1=O (stereo not given in full),-0.0232,-0.413,-0.0791,-1.46,-0.35,0.517,-0.108,0.184,0.233,-2.73 (inactive),-1.01,0.292 (inactive),-1.35 (inactive),-0.492 (inactive),0.069 (inactive),-1.33,-0.182,-0.798,0.815,-0.0084
COCCOC(=O)N1C(=O)[C@@]2(c3cc(C#CCNC(N)=O)ccc31)[C@H](c1ccc(OCCO)cc1)N1[C@H](c3ccccc3)[C@H](c3ccccc3)OC(=O)[C@H]1[C@@H]2C(=O)N1CCc2cc(OC)c(OC)cc2C1,0.276,0.665,0.145,0.531,1.38,1.2,-1.41,0.658,0.848,-0.702 (inactive),0.426,-0.0916 (inactive),-1.59 (inactive),-0.471 (inactive),-0.644 (inactive),0.175,-0.0136,0.0053,-0.193,0.815
CC(C)C(=C=CC[C@H](O)c1ccccc1OCCO)C[C@H](O)c1ccccn1,1.93,0.958,0.344,0.207,0.476,0.857,0.453,0.649,1.33,-0.88 (inactive),0.257,-0.667 (inactive),-0.0531 (inactive),4.99 (inactive),0.0622 (inactive),-0.199,-0.0205,0.635,1.59,1.63
COCCOC(=O)N1C(=O)[C@@]2(c3cc(C#CCC(C(=O)OC)C(=O)OC)ccc31)[C@H](C(=O)N1CCN(c3ncccn3)CC1)[C@H]1C(=O)O[C@H](c3ccccc3)[C@H](c3ccccc3)N1[C@@H]2c1ccc(OCCO)cc1,1.61,1.19,0.21,0.993,1.24,1.2,-1.31,0.733,0.945,-0.59 (inactive),0.148,-3.18 (inactive),-1.66 (inactive),-1.83 (inactive),-1.08 (inactive),0.392,-0.0221,0.2,0.542,1.3
COC(=O)[C@@]1(Cc2ccccc2)[C@H]2c3cc(C(=O)N(C)C)n(Cc4cc(C)n(C)n4)c3C[C@H]2CN1C(=O)c1ccccc1,1.95,1.13,0.57,-0.103,0.229,-0.768,-0.127,-0.169,0.889,0.887 (inactive),0.0704,-1.31 (inactive),0.381 (inactive),2.3 (inactive),1.92 (inactive),1.63,0.606,1.31,1.99,0.278
Cc1ccc(S[C@]2(C(=O)NC3CC3)CC(=O)N(C3CCCCC3)[C@@H]2c2ccc(CO)cc2I)cc1,0.104,1.21,0.176,0.304,1.26,0.341,1.69,0.87,0.368,1.06 (inactive),0.136,-3.4 (inactive),-0.128 (inactive),0.362 (inactive),0.681 (inactive),0.936,-0.0375,0.254,0.582,1.77
COCCOC(=O)N1C(=O)[C@@]2(c3cc(C#CCC(C(=O)OC)C(=O)OC)ccc31)[C@H](c1ccccc1OCCO)N1[C@H](c3ccccc3)[C@H](c3ccccc3)OC(=O)[C@H]1[C@@H]2C(=O)N1CCc2cc(OC)c(OC)cc2C1,0.89,1.19,1.33,0.938,1.41,1.49,-0.978,1.47,0.784,-0.882 (inactive),-0.184,-3.42 (inactive),-1.52 (inactive),-1.42 (inactive),-1.16 (inactive),0.226,-0.0774,0.298,0.619,1.88
CCOC(=O)C1=CCC(c2ccc([N+](=O)[O-])cc2)N(S(=O)(=O)c2ccc(C)cc2)C1 (stereo not given),0.711,0.915,0.801,-0.0411,0.261,-0.277,1.15,-0.023,0.44,1.95 (inactive),0.0898,-3.94 (inactive),0.203 (inactive),0.687 (inactive),0.264 (inactive),0.653,0.111,0.242,0.103,-0.377
C=CCNC(=O)[C@H]1[C@@H]2C(=O)O[C@@H](c3ccccc3)[C@@H](c3ccccc3)N2[C@@H](c2ccc(O)cc2)[C@]12C(=O)N(C(=O)OCCOC)c1ccc(C#CCCO)cc12,1.03,-0.0757,0.38,0.288,0.448,0.748,0.956,-0.0874,-0.163,-0.923 (inactive),0.317,-0.185 (inactive),-0.176 (inactive),-0.141 (inactive),0.567 (inactive),-0.0841,-0.0954,0.846,0.432,1.08
